Shown are actives, neighbours in structure and some others; about 2.1% of the full set was active somewhere.
PGC1a acetyl inh – inhibitors of PGC1a acetylation signal, primary screen, cell-based, U2OS, AlphaScreen, inhibitor mode. AID 651687, 2012. hit rate 0.17% among 350,000. AlphaScreen anti-acetyl-lysine; with virally co-expressed GCN5 acetyltransferase. inhibition, % at 15.6 µM;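 active = every replicate shows inhibition of at least 40%; inconclusive = mean inhibition at least 40% but some replicate below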;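 also: 0% = neutral control wells and 100% = positive control wells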
AF4-AF9 inh – inhibitors of AF4 peptide binding to AF9, primary screen, biochemical, AlphaScreen, biotin-AF4 peptide, FLAG-AF9, single point; Protein AF-9 (Homo sapiens), P42568; inhibition, % at 10 µM; hit rate 0.47% among 350,000; AID 651704, 2012;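 active = every replicate reaching a set inhibition limit, whatever the replicate mean, cut at about 25% in these data; inconclusive = mean inhibition reaches that limit but some replicates miss it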;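 also: 0% = plate neutral control median and 100% = total signal loss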
Target sequence (P42568 whole entry, looked up): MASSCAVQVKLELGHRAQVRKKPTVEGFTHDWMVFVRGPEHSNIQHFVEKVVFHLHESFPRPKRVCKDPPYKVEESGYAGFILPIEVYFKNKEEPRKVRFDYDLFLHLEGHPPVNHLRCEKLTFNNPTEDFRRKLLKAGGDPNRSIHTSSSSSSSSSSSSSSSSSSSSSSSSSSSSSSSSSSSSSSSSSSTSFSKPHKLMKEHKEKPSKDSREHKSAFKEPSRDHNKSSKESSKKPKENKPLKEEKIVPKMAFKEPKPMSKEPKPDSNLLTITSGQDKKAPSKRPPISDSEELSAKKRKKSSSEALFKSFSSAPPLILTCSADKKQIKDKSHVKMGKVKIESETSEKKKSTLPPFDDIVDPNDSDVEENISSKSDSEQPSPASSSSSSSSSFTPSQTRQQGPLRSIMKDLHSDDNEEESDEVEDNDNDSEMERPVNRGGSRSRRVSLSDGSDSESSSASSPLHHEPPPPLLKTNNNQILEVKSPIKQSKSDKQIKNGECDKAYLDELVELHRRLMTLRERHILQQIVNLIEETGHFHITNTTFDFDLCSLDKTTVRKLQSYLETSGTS
GSIS activator – GLuc luminescence reporter in INS-1E cells, primary screen for activators of glucose-dependent secretion of insulin; INS-1E GLuc reporter insulin secretion, 2-3 h; activation, % at 16.6 µM; hit rate 0.61% among 370,000; AID 743287, 2014;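 active = lowest replicate activation of at least 40%, so every replicate reaches that level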;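 also: 0% = median of neutral control wells and 100% = median of IBMX positive control wells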
NSD2 inh – NSD2 histone methyltransferase inhibitors, primary screen, biochemical, AlphaScreen, single concentration, set 2. hit rate 0.54% among 310,000. AID 743445, 2014. Histone-lysine N-methyltransferase NSD2 (Homo sapiens), O96028. NSD2 peptide methylation, 120 min. inhibition, % at 12.5 µM; in the data active = inhibition above about 50%
HIV Env fusion – inhibitors of HIV-1 Env-driven cell-cell fusion, primary screen, HeLa-JRFL effector, CEM21 target cells, luciferase; hit rate 1.1% among 360,000; inhibition, % at 12.3 µM; AID 651610, 2012;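 active = mean replicate inhibition score of at least 50 and every replicate individually at or above 50; inconclusive = only one of the two criteria met; inactive = mean below 50 and not all replicates reaching 50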;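 also: 0% = plate neutral controls and 100% = maraviroc near 300 nM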
An asterisk follows results filed as active; i = inactive; u = inconclusive; x = no result shown; ! = a repeat was not active; [ ] = dose if it differs, or a comment.

SMILES	PGC1a acetyl inh	AF4-AF9 inh	GSIS activator	NSD2 inh	HIV Env fusion
COc1ccc(C(CCN2CCCC(C)C2)c2c(OC)cc(OC)c3c(C)cc(=O)oc23)cc1 (centres undefined)	x	x	4	x	-55
CCCCN(Cc1nc2ccccc2c(=O)[nH]1)C(=O)c1nn(C)c(=O)c2ccccc12	x	-1	47*	-1	-42
CCN1/C(=C/c2ccc3cc(C)ccc3[n+]2CC)Sc2ccc3sccc3c21	-6	x	x	x	x
Fc1cccc(CN2C[C@@H]3N[C@H](C2)C3c2ccc(-c3ccccc3)cc2)c1 (some centres undefined)	97*!	11	-11	x	x
CC(C)OC(=O)c1c(F)c(F)c(N2CCOCC2)c(F)c1F	57*	x	x	-2	-33
CCSc1ccc([C@@H]2[C@@H]3C(=O)N(CC)C(=O)[C@@H]3[C@]3(C(=O)OC)CCCCN23)cc1	-3	3	x	x	63*
COc1cccc(-c2csc3ncnc(Sc4nnnn4C)c23)c1	0	1	53*	x	-151
O=S(=O)(Nc1cccc(-c2ccc3nncn3n2)c1)c1ccccc1F	x	-10	12	-2	-11
COCCN(C(=O)COC(=O)C12CC3CC(CC(Cl)(C3)C1)C2)c1c(N)n(Cc2ccccc2)c(=O)[nH]c1=O	12	6	-43	-6	68*
O=C(Nc1ccccc1C(=O)NC(Cc1ccccc1)C(=O)NC1CCCCCC1)c1ccccc1 (centres undefined)	1	x	x	3	x
c1ccc(N2CCN(c3nc4ccccc4[nH]3)CC2)nc1	8	-1	-2	-1	-15
CC1(C(=O)NS(=O)(=O)c2ccc(Cl)s2)CCN1C(=O)C1(c2ccc(Cl)cc2)CCC1 (centres undefined)	17	1	59*	-5	i
COc1cc2c(cc1OC)C(c1ccc(-c3ccc(Cl)c(Cl)c3)o1)=NCC2	-5	x	x	3	83*
CC(=O)c1cccc(NC(=O)COC(=O)c2ccc(S(C)(=O)=O)c([N+](=O)[O-])c2)c1	-28	u	48*	11	11
CCOC(=O)c1sc2nc(-c3ccco3)c3c(c2c1N)CC(C)(C)OC3	-1	x	x	x	-19
COc1cccc(CNC(=O)C[C@@H]2C=C[C@H](NC(C)=O)[C@H](CO)O2)c1	1	-1	10	x	8[16.7 µM]
COC(=O)C1(C)CCCC2(C)C1CCC13OCC(CC21)C(O)(C(C)C)C3O (centres undefined)	x	-64	-21	-2	5
CCN=C1NN=C(c2ccc(C)cc2)CS1	12	-4	19	1	x
Cc1cccc(/C=N/NC(=O)CN2CCCCCCC2)c1	x	-15	1	0	-15
CCCCCC/C(C)=C1/SC(=S)NC1=O	-6	x	x	9	x
Cc1ccc(-c2nc(C#N)c(NCC3CCCO3)o2)cc1 (centres undefined)	-2	2	40*	4	-26
CCCCN=C(Nc1ccc(Cl)cc1)c1cccnc1	x	x	x	-1	31
Cc1nc2ccc(C(C(F)(F)F)(C(F)(F)F)C(F)(F)F)cc2[nH]1	0	x	x	1	3
COc1cc2c(cc1OC)CN(c1ncccc1[N+](=O)[O-])CC2	x	9	50*	16	-52
O=[N+]([O-])c1ccc(O)c(/C=N/Nc2nn[nH]n2)c1	-2	-1	6	10	12
SMILES	PGC1a acetyl inh	AF4-AF9 inh	GSIS activator	NSD2 inh	HIV Env fusion
O=C1CCN(Cc2ccccc2)CCN1[C@H](CO)Cc1ccccc1	23	x	21	x	0
CCn1c(O)c(C=Nc2ccccc2)oc1=S	-33	x	x	0	x
O=C(CNC(=O)c1cc2ccccc2o1)NCc1cccs1	3	x	x	1	x
CCCCC1(COC(=O)CCC(=O)O)C(=O)N(c2ccccc2)N(c2ccccc2)C1=O	-11	-6	18	x	x
CNC(=O)COC(=O)CCC(=O)c1ccc(Cl)cc1	-8	-4	1	-1	-4
O=c1cc(-c2ccccc2Cl)oc2cccc(O)c12	x	4	x	x	-7
C/C(=N\NC(=O)c1cc(C)[nH]n1)c1ccc(-c2ccccc2)cc1	79*	-9	-12	-2	-82
Cc1ccccc1-n1nnnc1SCC(N)=O	2	x	5	-2	x
C[C@@H]1CN([C@@H](C)CO)C(=O)c2cc(/C=C/c3ccccc3)cnc2O[C@@H]1CN(C)Cc1ccccc1F	-2	14	-32	x	-22[16.7 µM]
CC(=O)Oc1ccccc1Cn1c(C)c(C(=O)NCc2ccc(Cl)c(Cl)c2)sc1=O	x	12	-35	x	-5
Clc1ccc(CSc2nnc(Cn3cnc4ccccc43)o2)cc1	8	x	x	x	87*
Cc1ccc(S(=O)(=O)c2ccc([N+](=O)[O-])o2)cc1	x	3	99*	1	-198
NC(N)=N/N=C/c1ccc(OCc2ccccc2)c(OCc2ccccc2)c1	x	20	439*	27	-11
COc1ccc(CCC(C)NCc2ccc(F)cc2)cc1 (centres undefined)	x	-1	8	-1	u
CCCCCCCCCCOC(=O)Cn1c(COc2ccccc2)[n+](C)c2ccccc21	x	u	127*	16	44
COCCCn1nnnc1SCC(=O)N1CCCC1	-1	x	x	-2	-88
COc1ccc(NC(=O)Nc2ccc3c(c2)C(=O)N([C@H](C)CO)C[C@@H](C)[C@H](CN(C)Cc2ccc(C(F)(F)F)cc2)OCCCC[C@@H](C)O3)cc1	4	4	-23	x	68*[16.7 µM]
O=S(=O)(c1ccc(=S)[nH]c1)N1CCCCCC1	33	-1	42*	-2	-10
OCCCNc1nc(-c2ccc(Cl)cc2)nc2ccccc12	x	7	58*	-8	33
C=CCNc1cc(C)oc(=O)c1C(=O)CCC	-7	-12	71*	-2	11
Cc1cc(C2(c3ccc(O)c(C)c3)OC(=O)c3ccccc32)ccc1O	x	7	-17	41	x
CC(C)c1ccc(NS(=O)(=O)c2ccc3c(c2)oc(=O)n3C)cc1	2	-1	-10	-1	11
Cc1cccc(CN2CCN(CC(=O)NCCCN3CCCC3=O)C2=O)c1	43	x	x	-1	x
NC(=O)c1ccc(N2CCN(c3ccc(O)cc3)CC2)c([N+](=O)[O-])c1	x	x	6	2	66*
O=C(Nc1ccc(F)cc1)N1[C@@H]2CNC[C@H]1C2c1ccc(/C=C/c2ccccc2)cc1 (some centres undefined)	3	12	9	x	x

From PubChem
